Results on four compounds are retold here after PubChem BioAssay (NCATS).

Results filed as inconclusive are left out. The source made the active and inactive calls. Unless noted, calls follow the shape of the dose curve; as a rule, active = well fitted curve in either direction with a large enough effect (not every such curve was filed as active); inconclusive = small, poorly fitted or top-dose-only effect, or another doubt; inactive = flat fitted curve, though single readings scatter.

For assay [1], the target named is Cytochrome P450 1A2 (Homo sapiens) (UniProt P05177). The assay can be described thus: p450-cyp1a2 (AID 410; calls by dose curve; also: potency is read from the fitted curve at half-maximal effect). Put shortly:
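20nM CYP1A2, 100uM Luciferin-ME (=Km), 100mM KPO4; cpd 10 min RT; +NADPH regen, 60 min RT; stop/detect 20 min; luminescence. Normalized to furafylline 57 uM = full inhibition.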

The target of assay [2] is Mitogen-activated protein kinase 10 (Mus musculus) (UniProt Q61831). The assay can be described thus: JNK3 AlphaScreen Assay (AID 530).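 Also: kinase came from lysate of stimulated human HepG2 cells; signal reports phosphorylation of biotinylated GST-cJun 1-79 at Ser73 with 10 µM ATP; % is scaled to controls: 0 for no effect and ±100 for the full control effect.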 The method in brief:
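Kinase buffer: 20 mM Tris-HCl pH 7.6, 10 mM MgCl2, 1 mM DTT, 0.1 mM Na3VO4, 0.01% Tween-20; ATP 10 uM. Substrate biotin-GST-cJun(1-79), enzyme from activated HepG2 lysates. Detection by Ser73 phospho-antibody AlphaScreen.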

For assay [3], the target named is Cytochrome P450 3A4 (Homo sapiens) (UniProt P08684). The assay can be described thus: qHTS Assay for Activators of Cytochrome P450 3A4 (AID 885; active = well fitted curve in the direction sought with a large enough effect; an effect the other way counts as inactive or inconclusive; also: nearly all actives have a fitted effect of over 65% in size). Put shortly:
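Activators are scored by enhanced luminescence from CYP3A4 conversion of luciferin-PPXE (25uM, equal to KM) to luciferin, after 60 min at RT with an NADPH-regenerating system.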
(Quantitative high-throughput screening tests each substance at several concentrations.)

Assay [4] can be described thus: qHTS Assay for Lipid Storage Modulators (AID 1519; calls by dose curve). To be noted: Drosophila S3 cells, BODIPY lipid droplet/cell ratio, laser cytometry, cells loaded with oleic acid; for activity change, negative = inhibition: at 57.5 µM (top of the series). Put shortly: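 Cells seeded at 5,000 per well were treated with compounds over a concentration series and loaded with oleic acid (400 uM, as added). Lipid droplet fluorescence (488 nm excitation, 500-530 nm channel) was read by laser-scanning cytometry and normalized to 20 uM Triacsin C.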

The target in assay [5] is Ubiquitin carboxyl-terminal hydrolase 1 (Homo sapiens) (UniProt O94782). Description: Inhibitors of USP1/UAF1: Pilot qHTS (AID 504865; active = well fitted curve in the direction sought with a large enough effect; an effect the other way counts as inactive or inconclusive;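 also: rhodamine fluorescence freed from ubiquitin-rhodamine substrate followed over time; top concentration of the series differs between compounds; % is scaled to controls: 0 for no effect and ±100 for the full control effect; nearly all actives have a fitted effect of over 35% in size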). The method in brief:
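Kinetic fluorescence assay: 1nM USP1/UAF1, 15 min compound preincubation, then 150nM Ub-Rho; 480/540 nm.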

Assay [6] can be described thus: Primary qHTS for small molecule stabilizers of the endoplasmic reticulum resident proteome: Secreted ER Calcium Modulated Protein (SERCaMP) assay (AID 1508630; active = well fitted curve in the direction sought with a large enough effect; an effect the other way counts as inactive or inconclusive; also: % is scaled to controls: 0 for no effect and ±100 for the full control effect). Put shortly:
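The SH-SY5Y reporter protocol was run at 3 concentrations up to 38.3 uM (primary) or 11 concentrations (follow-up): 16 h compound, 100 nM thapsigargin for 4 h, then extracellular luciferase luminescence.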

Assay [7] has as its target Lysosomal acid glucosylceramidase (Homo sapiens) (UniProt P04062). The assay can be described thus: Glucocerebrosidase-p2 (AID 348; in the data active = potency below about 10 µM; also: potency is read from the fitted curve at half-maximal effect). Particulars: purified GBA, blue fluorogenic substrate, 40 min. The method in brief:
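Normal human glucocerebrosidase (0.2 nM) with blue fluorogenic substrate (80 uM final) in citrate/phosphate pH 5.9 with 10mM sodium taurocholate, 0.01% tween-20; 40 min RT, NaOH/glycine stop; fluorescence Ex 365/Em 440; AC50 from a titration from 0.6 nM upwards.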

Assay [8] can be described thus: AP1 Signaling Pathway (AID 357).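 Also: ME-180 reporter cells stimulated with EGF at its EC50 level; % is scaled to controls: 0 for no effect and ±100 for the full control effect.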 To be noted: ME-180 AP-1-bla reporter, EGF-induced, beta-lactamase ratio, 5 h; at 7.69 µM (top of the series) unless noted. Put shortly:
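Cells are seeded overnight, exposed to compound titrations and an EC50 level of EGF for 5 hours at 37 °C, then loaded with CCF4 dye for 2.5 hours. Beta-lactamase activity under the AP-1 element is read as a blue/green ratio.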

Assay [9] can be described thus: NFAT Signaling Pathway (AID 444).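 Also: carbachol stimulus at about its EC50 of 1 µM final; % is scaled to controls: 0 for no effect and ±100 for the full control effect.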 Particulars: Jurkat NFAT-bla M1, carbachol, beta-lactamase ratio, 5 h; at 7.69 µM (top of the series) unless noted. Put shortly:
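Read-out: CCF4 FRET ratio (460 nm/530 nm) after 1 h RT dye loading, used for %activity and AC50 from titration series. Cells: Jurkat NFAT-β-lactamase/M1 line, treated with compound plus 1 uM carbachol for 5 h, 37 °C.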

In assay [10] the target is Glucocorticoid receptor (Homo sapiens) (UniProt P04150). The assay can be described thus: GR-EFC Redistribution (AID 451; calls by dose curve; also: potency is read from the fitted curve at half-maximal effect). To be noted: CHO-K1 GR-EFC translocation, beta-gal luminescence, 2 h. The method in brief: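 Translocation of GR-ED fusion to nuclear EA restores b-gal, read by luminescence after 1 h room-temperature detection. Engineered CHO-K1 biosensor cells, 1,000/well, exposed 2 h at 37 C to titrations up to 46 uM final.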

Assay [11] deals with 3',5'-cyclic-AMP phosphodiesterase 4B (Homo sapiens) (UniProt Q07343). The assay can be described thus: qHTS Assay for Inhibitors of PDE-IV (AID 607; active = well fitted activation curve with a large enough effect in the main read-out, with a control signal flat, not every such curve was filed as active; also: % of control where 0% means no effect). The method in brief: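 The readout is membrane depolarisation from a cAMP-sensing CNG channel, detected with a potential dye at ex 535/em 590. Cells were HEK293-derived (endogenous PDE-IV) at 1000 cells/well, titrated up to 22.9 uM final.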

The nature of assay [12]: Stat Signaling Pathway (AID 446). Particulars: ME-180 (cervical carcinoma) SIE beta-lactamase reporter, IL-6 stimulated, 5 h; at 7.69 µM (top of the series) unless noted. Put shortly: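 Emission at 460 and 530 nm (excitation 405 nm) reports SIE-controlled beta-lactamase in ME-180 cells. Cells received compound with 40 pM IL-6 for 5 hrs at 37 C; data scaled between 300 pM IL-6 and 125 nM JAK-inhibitor controls.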

Where [13] appears, read: measured here: cell count channel max response.
[14] abbreviates: measured here: lipid channel max response.

Chain of Lysosomal acid glucosylceramidase (Homo sapiens) (P04062 whole entry, looked up): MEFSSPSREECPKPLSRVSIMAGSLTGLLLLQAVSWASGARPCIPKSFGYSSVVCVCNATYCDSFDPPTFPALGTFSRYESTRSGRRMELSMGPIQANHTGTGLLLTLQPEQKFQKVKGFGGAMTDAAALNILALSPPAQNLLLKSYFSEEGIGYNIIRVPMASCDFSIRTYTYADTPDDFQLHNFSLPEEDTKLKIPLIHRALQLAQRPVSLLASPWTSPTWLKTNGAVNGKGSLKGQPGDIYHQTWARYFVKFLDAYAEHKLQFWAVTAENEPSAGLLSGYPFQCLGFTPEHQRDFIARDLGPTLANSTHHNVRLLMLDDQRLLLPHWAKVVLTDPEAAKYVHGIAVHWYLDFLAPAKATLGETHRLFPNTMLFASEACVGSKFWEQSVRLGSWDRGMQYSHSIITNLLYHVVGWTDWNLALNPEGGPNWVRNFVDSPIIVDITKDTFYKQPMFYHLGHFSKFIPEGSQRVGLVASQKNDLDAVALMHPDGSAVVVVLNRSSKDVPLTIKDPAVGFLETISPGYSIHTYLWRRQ
Chain of Glucocorticoid receptor (Homo sapiens) (P04150 whole entry, looked up, the tested form may be a part): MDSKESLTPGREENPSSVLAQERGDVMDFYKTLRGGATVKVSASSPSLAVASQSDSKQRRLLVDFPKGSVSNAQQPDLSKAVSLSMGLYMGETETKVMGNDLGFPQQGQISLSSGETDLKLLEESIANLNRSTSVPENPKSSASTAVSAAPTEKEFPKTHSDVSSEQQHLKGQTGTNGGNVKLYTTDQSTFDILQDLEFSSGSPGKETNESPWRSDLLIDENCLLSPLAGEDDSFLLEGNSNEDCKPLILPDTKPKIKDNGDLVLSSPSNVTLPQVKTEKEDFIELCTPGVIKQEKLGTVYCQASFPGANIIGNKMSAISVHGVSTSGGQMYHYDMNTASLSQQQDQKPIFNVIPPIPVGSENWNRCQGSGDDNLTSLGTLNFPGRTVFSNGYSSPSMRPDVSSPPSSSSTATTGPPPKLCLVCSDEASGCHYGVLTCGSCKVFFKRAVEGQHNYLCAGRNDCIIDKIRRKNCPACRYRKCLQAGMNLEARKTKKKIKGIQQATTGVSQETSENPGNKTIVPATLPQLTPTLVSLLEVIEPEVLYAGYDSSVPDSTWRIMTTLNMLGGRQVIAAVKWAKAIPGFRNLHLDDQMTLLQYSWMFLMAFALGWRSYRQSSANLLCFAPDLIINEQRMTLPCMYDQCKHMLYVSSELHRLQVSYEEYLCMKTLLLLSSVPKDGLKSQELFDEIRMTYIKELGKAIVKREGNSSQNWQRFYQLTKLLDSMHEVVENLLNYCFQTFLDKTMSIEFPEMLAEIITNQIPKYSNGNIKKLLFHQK
Chain of 3',5'-cyclic-AMP phosphodiesterase 4B (Homo sapiens) (Q07343 whole entry, looked up): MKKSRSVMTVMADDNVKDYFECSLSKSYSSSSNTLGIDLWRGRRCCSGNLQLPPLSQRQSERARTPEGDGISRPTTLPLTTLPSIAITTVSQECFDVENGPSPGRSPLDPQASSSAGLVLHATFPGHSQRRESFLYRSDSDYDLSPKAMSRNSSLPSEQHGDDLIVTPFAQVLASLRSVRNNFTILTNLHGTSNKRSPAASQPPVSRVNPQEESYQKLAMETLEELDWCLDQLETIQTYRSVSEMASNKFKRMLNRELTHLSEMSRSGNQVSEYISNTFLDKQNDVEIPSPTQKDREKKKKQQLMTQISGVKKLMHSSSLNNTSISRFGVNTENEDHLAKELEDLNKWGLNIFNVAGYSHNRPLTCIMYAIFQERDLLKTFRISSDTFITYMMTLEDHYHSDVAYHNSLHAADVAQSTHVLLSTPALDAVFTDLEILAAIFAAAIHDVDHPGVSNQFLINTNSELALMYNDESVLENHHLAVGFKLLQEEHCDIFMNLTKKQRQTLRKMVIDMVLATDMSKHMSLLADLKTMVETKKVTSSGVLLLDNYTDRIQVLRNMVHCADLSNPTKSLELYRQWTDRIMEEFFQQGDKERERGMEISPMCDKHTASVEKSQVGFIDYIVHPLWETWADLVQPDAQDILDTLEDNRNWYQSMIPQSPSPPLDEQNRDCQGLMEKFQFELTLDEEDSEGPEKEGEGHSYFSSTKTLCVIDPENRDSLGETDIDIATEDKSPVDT
Chain of Cytochrome P450 1A2 (Homo sapiens) (P05177 whole entry, looked up): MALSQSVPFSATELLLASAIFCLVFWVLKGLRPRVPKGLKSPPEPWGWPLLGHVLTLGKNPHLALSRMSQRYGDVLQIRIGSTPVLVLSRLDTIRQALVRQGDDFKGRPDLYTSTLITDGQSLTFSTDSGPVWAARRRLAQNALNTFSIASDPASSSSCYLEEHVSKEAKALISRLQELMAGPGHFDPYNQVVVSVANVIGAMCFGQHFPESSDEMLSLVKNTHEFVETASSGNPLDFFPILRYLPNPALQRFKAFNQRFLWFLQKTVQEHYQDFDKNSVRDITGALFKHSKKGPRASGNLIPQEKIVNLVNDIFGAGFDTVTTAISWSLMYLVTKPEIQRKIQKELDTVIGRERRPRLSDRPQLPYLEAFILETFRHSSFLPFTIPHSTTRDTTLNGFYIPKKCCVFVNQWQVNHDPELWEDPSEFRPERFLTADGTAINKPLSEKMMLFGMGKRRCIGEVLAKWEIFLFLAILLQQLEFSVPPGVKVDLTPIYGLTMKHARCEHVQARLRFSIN
Chain of Ubiquitin carboxyl-terminal hydrolase 1 (Homo sapiens) (O94782 whole entry, looked up): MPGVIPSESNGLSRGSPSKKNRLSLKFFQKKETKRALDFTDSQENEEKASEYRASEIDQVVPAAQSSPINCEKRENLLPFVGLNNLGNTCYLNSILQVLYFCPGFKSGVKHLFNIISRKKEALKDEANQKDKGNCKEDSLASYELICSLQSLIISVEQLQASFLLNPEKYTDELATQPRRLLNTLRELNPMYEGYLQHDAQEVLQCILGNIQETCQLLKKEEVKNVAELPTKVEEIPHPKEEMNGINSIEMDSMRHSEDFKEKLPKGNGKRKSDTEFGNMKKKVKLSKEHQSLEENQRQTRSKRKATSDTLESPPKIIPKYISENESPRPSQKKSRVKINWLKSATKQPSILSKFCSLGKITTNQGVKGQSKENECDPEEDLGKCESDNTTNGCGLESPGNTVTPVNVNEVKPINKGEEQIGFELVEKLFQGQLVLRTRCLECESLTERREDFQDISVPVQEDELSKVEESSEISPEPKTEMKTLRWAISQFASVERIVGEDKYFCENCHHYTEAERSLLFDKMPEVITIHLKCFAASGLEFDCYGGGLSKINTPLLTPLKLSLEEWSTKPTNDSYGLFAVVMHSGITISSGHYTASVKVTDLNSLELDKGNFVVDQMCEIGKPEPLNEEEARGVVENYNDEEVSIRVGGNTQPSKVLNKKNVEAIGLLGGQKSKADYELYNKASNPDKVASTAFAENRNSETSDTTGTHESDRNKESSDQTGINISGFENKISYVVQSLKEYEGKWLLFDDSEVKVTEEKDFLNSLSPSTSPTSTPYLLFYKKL
Chain of Cytochrome P450 3A4 (Homo sapiens) (P08684 whole entry, looked up): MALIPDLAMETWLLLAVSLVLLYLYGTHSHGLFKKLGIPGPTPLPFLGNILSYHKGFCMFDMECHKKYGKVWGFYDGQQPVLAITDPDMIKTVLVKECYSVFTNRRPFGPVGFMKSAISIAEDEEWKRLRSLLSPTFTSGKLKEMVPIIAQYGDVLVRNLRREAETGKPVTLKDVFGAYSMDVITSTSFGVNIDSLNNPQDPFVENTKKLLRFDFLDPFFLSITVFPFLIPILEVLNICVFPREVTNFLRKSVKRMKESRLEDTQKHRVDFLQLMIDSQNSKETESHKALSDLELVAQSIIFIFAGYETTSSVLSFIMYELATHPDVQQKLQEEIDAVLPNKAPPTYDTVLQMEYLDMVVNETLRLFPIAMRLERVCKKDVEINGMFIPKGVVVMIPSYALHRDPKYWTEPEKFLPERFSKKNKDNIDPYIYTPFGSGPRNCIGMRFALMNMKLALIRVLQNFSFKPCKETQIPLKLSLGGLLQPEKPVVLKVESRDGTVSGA

On to `N#Cc1cccc(-c2nc3cnc(N4CCOCC4)nc3n(C3CC3)c2=O)c1`, for which the Potency in [1] is 2.51 µM (active). In addition, the compound was classed as inactive in assay [2]. The Potency entry in assay [3], in assay [5] and in [6] was “inactive” in each case. For the same compound, the activity change, negative = inhibition in assay [4] is -2.2% (inactive). In addition, the max response in assay [4] (setting [13]) came out at 17.6%; in [4] (setting [14]), 13.2%.

For `COc1ccccc1CN1CC[C@@]2(CCCN(C(=O)c3cccc(F)c3)C2)C1`, the values for the Potency in assay [7] and in assay [10] were > 11.4 µM (inactive) and > 46 µM (inactive), respectively. The figures for the activity change, negative = inhibition in assay [8], in assay [9] and in [4] were -14.6% (inactive), -10.9% (inactive) and 5.1% (inactive), respectively. Further, the result in [2] was inactive. Further, the Potency result in assay [11] and in assay [6] was “inactive” each time. Further, the max response in [4] (setting [13]) amounted to 15.7%; in assay [4] (setting [14]) it was 25%.

With `CC(=O)N1CCC[C@@]2(CCN(Cc3cc(C(F)(F)F)cc(C(F)(F)F)c3)C2)C1`, the Potency in assay [7] was > 11.4 µM (inactive); in [10], > 46 µM (inactive). In addition, the activity change, negative = inhibition was -5.47% (inactive) in [8], 20.4% (inactive) in assay [9] and 5.56% (inactive) in [4]. Also, the activity, negative = inhibition in [12] was -6.41% (inactive). The max response in assay [4] (setting [13]) turned out to be 8.88%; in assay [4] (setting [14]), 18.9%. Besides, the Potency result in assay [6] is “inactive”.

With `O=C(c1csnn1)N1CCC2(CC1)CCN(c1ccccc1)CC2`, the Potency is > 11.4 µM (inactive) in assay [7] and > 46 µM (inactive) in assay [10]. Also, the results for the activity change, negative = inhibition in assay [8], in [9] and in assay [4] were -9.9% (inactive), 25.1% (inactive) and 4.25% (inactive), respectively. Moreover, the activity, negative = inhibition in assay [12] is 1.19% (inactive). In addition, the call in assay [2] was inactive. For the same compound, the Potency result in assay [11] and in assay [6] was “inactive” each time. Besides, the results for the max response in assay [4] (setting [13]) and in assay [4] (setting [14]) were 1.9% and 6.57%, respectively.
